An excerpt weighted towards active compounds, which were near 27% of everything screened.
CYP2C19 inh – blockers of cytochrome P450 2C19 activity – biochemical, luminescence, ADME assay, primary screen | P33261 | CYP2C19 Supersomes, luciferin-H EGE luminescence, 30 min | inhibition, % at 5 µM | 21% of 96,000 active | AID 778, 2007;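 active = CYP2C19 inhibition above a set limit at 5 µM in the primary screen, cut at about 50% in these data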;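 note: plate controls were negative control wells for no effect and 2.5 mM tranylcypromine positive control for full effect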
CYP2C9 activ – human CYP2C9 activators, primary screen, biochemical, luminescence; Cytochrome P450 2C9 (Homo sapiens), P11712; recombinant CYP2C9, luciferin-H conversion; stronger effect = higher value; factor 1 = untreated enzyme, 0 = blocked; activation factor at 5 µM; 1.4% of 96,000 active; AID 1024, 2008;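 active = activation factor of 2 or more for CYP2C9 at a 5 µM dose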;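 note: 0 = sulfaphenazole-blocked wells and 1 = vehicle-only wells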
Target sequence (P11712 whole entry, looked up): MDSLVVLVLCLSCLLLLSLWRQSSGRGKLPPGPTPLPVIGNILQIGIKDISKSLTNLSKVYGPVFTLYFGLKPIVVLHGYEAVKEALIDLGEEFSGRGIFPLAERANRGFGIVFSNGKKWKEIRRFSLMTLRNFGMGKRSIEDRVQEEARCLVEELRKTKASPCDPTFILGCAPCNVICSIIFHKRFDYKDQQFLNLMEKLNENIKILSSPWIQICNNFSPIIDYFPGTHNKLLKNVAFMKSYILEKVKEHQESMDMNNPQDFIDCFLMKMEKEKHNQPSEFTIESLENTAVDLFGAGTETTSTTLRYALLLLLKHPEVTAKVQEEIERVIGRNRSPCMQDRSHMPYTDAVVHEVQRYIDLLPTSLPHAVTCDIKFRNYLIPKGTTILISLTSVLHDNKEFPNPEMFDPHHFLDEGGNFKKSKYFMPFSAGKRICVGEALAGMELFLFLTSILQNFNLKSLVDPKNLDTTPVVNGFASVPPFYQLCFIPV
CYP2C19 act – human CYP2C19 activators, primary screen, biochemical, luminescence | AID 1025, 2008 | activation factor at 5 µM | Cytochrome P450 2C19 (Homo sapiens), P33261 | 96,000 tested, under 10 active | recombinant CYP2C19, luciferin-H EGE luminescence; stronger effect = higher value; 0 = fully inhibited enzyme, 1 = untreated enzyme;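 active = activation factor of at least 2 at 5 µM in the primary screen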;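 note: 0 = wells with 2.5 mM tranylcypromine and 1 = vehicle-only wells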
CYP2C9 inh – blockers of cytochrome P450 2C9 activity – biochemical, luminescence, ADME assay, primary screen | CYP2C9 Supersomes, luciferin-H conversion | AID 777, 2007 | P11712 | inhibition, % at 5 µM | 20% of 96,000 active;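 active = blocking of liver enzyme CYP2C9 beyond about 50% at 5 µM, limit read from the data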
Cav32 inh – Cav3.2 calcium influx blockers – cell-based, Fluo-4 calcium fluorescence, FDSS, MLSMR library, primary screen. Cav3.2-expressing cells; stronger effect = lower value. B-score at 10 µM. Voltage-dependent T-type calcium channel subunit alpha-1H (Homo sapiens), O95180. AID 449739, 2010. 4% of 100,000 active;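 active = single-dose well whose peak fluorescence ratio is a statistical outlier from its plate by either plate-standardised score or position-corrected B-score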
* hit, by the source's call; nt = no result given.

SMILES	CYP2C19 inh	CYP2C9 activ	CYP2C19 act	CYP2C9 inh	Cav32 inh
S=c1[nH]nc(C2CCCCC2)n1/N=C/c1ccc(Br)s1	37.2	0.9	0.6	5.5	0.869
O=C1Nc2ccc(F)cc2C12SCCS2	43.0	2.3*	0.6	-126.6	nt
CC(C)NC(=O)c1ccc(OC2CSC2)cc1	7.8	1	0.9	0.4	0.691
OCCN(CCO)c1ncnc2c1sc1nc(N3CCOCC3)c3c(c12)CCCC3	80.9*	0.1	0.2	89.3*	0.707
COc1ccc(Cn2nnnc2C(c2ccccc2Cl)N2CCN(C)CC2)cc1 (centres undefined)	34.7	0.8	0.7	16.2	0.941
CC(=O)c1c(C)nc(-c2ccccc2)nc1NC(=O)C(C)C	42.9	0.3	0.6	74.5*	0.648
COc1ccc(-c2nn3c(C4CCCCC4)nnc3s2)cc1OC	73.7*	0.4	0.3	63.9*	-0.19
Cc1ccc(-n2ncc(C#N)c2/N=C/N2CCCCCC2)cc1	96.6*	0.1	0	90.7*	-3.1
O=C(Nc1nc(-c2cccc([N+](=O)[O-])c2)cs1)C(c1ccccc1)c1ccccc1	10.4	0.3	0.9	73.9*	-1.73
Cc1cc(C)cc(OCC(=O)Nc2ccc(F)cc2)c1	59.4*	1	0.4	-0.5	-0.996
COc1ccc(-c2nc(C#N)c(N3CC(C)OC(C)C3)o2)cc1OC (centres undefined)	nt	nt	nt	nt	0.556
CC(C)CC(C(=O)NCC1CCCO1)N(C(=O)Cn1nnc(-c2ccc(F)cc2)n1)c1ccccc1F (centres undefined)	8.4	0.6	0.9	43.0	-3.36*
CCc1cc(C)cc(OCCNC(=O)c2ncn[nH]2)c1	48.9	1.7	0.5	-65.5	0.367
O=C(COC(=O)c1cc[n+]([O-])cc1)NCC12CC3CC(CC(C3)C1)C2	-3.5	1.1	1	-11.5	0.0211
Cc1cccc(NC(=O)C2CCCN(C(=O)Nc3ccccc3)C2)c1C (centres undefined)	26.7	0.8	0.7	22.8	1.41
COc1cccc(Cn2cnc3c(NS(=O)(=O)c4cc(Cl)ccc4Cl)c(C)c(C)cc32)c1	14.3	0.5	0.9	53.1*	-5.44*
O=C(NCc1ccccn1)C1COc2ccccc2O1 (centres undefined)	77.1*	1	0.2	-0.7	-0.253
Cc1ccc2nc(-c3cccc(NC(=O)c4ccco4)c3)[nH]c2c1	90.6*	0.1	0.1	90.8*	-2.3
CCOc1ccccc1Nc1nc(N2CCCC2)nc(N2CCOCC2)n1	nt	nt	nt	nt	-0.149
CCN(CC)c1ccc(C(=O)OCc2cc(=O)oc3cc(O)ccc23)cc1	93.7*	2*	0.1	-99.9	-0.863
O=C(Nc1ncccc1Cl)C(Sc1ccccc1)c1ccccc1 (centres undefined)	58.0*	0.5	0.4	54.8*	-1.18
COC(=O)c1ccccc1NC(=O)c1ccc(Cn2cc(Cl)cn2)o1	50.4*	1.3	0.5	-32.6	0.299
CC(C)NC(=O)Cn1cc(C#N)c2cc(Br)ccc21	73.2*	0.7	0.3	31.8	-1.12
CC1CCN(C(=O)CN2C(=O)C(C)(C)Oc3ccc(C(=O)NC4CCCC4)cc32)CC1	14.0	0.5	0.9	49.1	1.35
CCCCNC(=O)c1ccc2c(c1)N(CC)C(=O)CS2	25.3	1	0.7	0.0	-0.79
SMILES	CYP2C19 inh	CYP2C9 activ	CYP2C19 act	CYP2C9 inh	Cav32 inh
Cc1cc(C)c(C#N)c(SC(F)F)n1	-3.6	1.2	1	-23.4	0.145
O=C(NC1CCCCC1)c1ccccc1NC(=O)C1CC1	nt	nt	nt	nt	0.242
CSc1ccccc1NC(=O)c1ccncc1	66.0*	1	0.3	-0.3	0.189
CCOc1ccc(C(=O)c2cccs2)cc1	72.9*	0.5	0.3	46.8	0.236
Cn1c(SCC(=O)Nc2nccs2)nnc1-c1ccc(S(=O)(=O)N2CCCC2)cc1	9.5	0.9	0.9	6.5	2.1
CC(=O)c1ccc(NC(=O)C2CCC(C)NC2=O)cc1 (centres undefined)	-6.2	1.1	1.1	-6.8	nt
O=c1[nH]cnc2c1N1CCC2CC1	1.4	0.8	1	15.3	0.734
CCOC(=O)Nc1sc(NS(=O)(=O)c2ccc(C)cc2)nc1C	4.0	0.4	1	57.8*	-0.00367
Cc1cccc(NC(=O)c2ccc(-n3ccnc3)nc2)c1	100.3*	0	0	98.1*	-0.493
CCOC(=O)c1cccc(NC(=O)CSc2nnnn2C)c1	6.9	0.8	0.9	20.4	0.96
CC1(C(=O)O)CCC(C(=O)NC2CCCCC2)C1(C)C (centres undefined)	-2.4	1.1	1	-7.4	0.635
O=C(COc1ccccc1Cl)N1CCN(c2ccc(F)cc2)CC1	82.0*	1.3	0.2	-28.7	-1.88
COc1ccc(NC(=O)C2=C(C)C(=O)OC23CCC(C)CC3)cc1Cl (centres undefined)	31.7	0.8	0.7	21.7	-1.53
CCOC(=O)c1ccc2nc(NC(=O)c3ccco3)sc2c1	nt	nt	nt	nt	1.37
O=S(=O)(c1cccs1)N1CCN(CC(O)COC2CCCc3ccccc32)CC1 (centres undefined)	34.0	0.4	0.7	62.0*	-0.402
CC(C(=O)NCc1ccc2c(c1)OCO2)N(c1ccccc1)S(C)(=O)=O (centres undefined)	38.4	0.9	0.6	9.9	-0.227
CCOC(=O)C1=C(C)C(c2ccccc2OC)NC(=S)N1 (centres undefined)	52.7*	0.9	0.5	8.6	0.261
CCC(Oc1ccccc1)C(=O)N1CCC(C(N)=O)CC1 (centres undefined)	-0.7	1	1	0.4	-0.258
CCOC(=O)CN1C(=O)C(O)(c2c(C)[nH]c3ccccc23)c2ccccc21 (centres undefined)	98.7*	0.1	0	94.1*	nt
C#Cc1ccc([C@@H]2C=C(C(=O)NCc3ccccc3)O[C@H](OCCCCO)C2)cc1	nt	nt	nt	nt	-0.467
Clc1ccc(SCc2cc(Cl)nc(-c3ccccc3)n2)cc1	nt	nt	nt	nt	-1.47
COCCn1nnnc1C(c1ccccc1)N1CCN(Cc2ccc3c(c2)OCO3)CC1 (centres undefined)	18.1	1	0.8	0.2	nt
Cc1cc(NC(=O)COC(=O)COc2ccc3c(c2)CCC3)no1	5.6	1	0.9	-4.7	-0.976
O=C(NCc1ccccc1)c1n[nH]nc1-c1ccccc1O	72.6*	0.5	0.3	51.6*	-0.575
